Reference: paper PMC5540273 (PLoS ONE, 2017)

Key:
AAK1 = conditions: concentration: 1 μM, replicates: in singlicate; n = 1
ABL1-nonphosphorylated = conditions: concentration: 1 μM, replicates: in singlicate; n = 1
ABL1-phosphorylated = conditions: concentration: 1 μM, replicates: in singlicate; n = 1
ABL2 = conditions: concentration: 1 μM, replicates: in singlicate; n = 1
ACVR1B = conditions: concentration: 1 μM, replicates: in singlicate; n = 1
ACVR1 = conditions: concentration: 1 μM, replicates: in singlicate; n = 1
ACVR2A = conditions: concentration: 1 μM, replicates: in singlicate; n = 1
p38-alpha = system: T1, p38-alpha
T1 construct: gene MAPK14
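For %Inh in this document: KINOMEscan kinase panel screen.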
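For Kd in this document: kd values determined as follow-up on hits from a single-replicate KINOMEscan panel screen.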

Structure (SMILES) | %Inh (AAK1) | %Inh (ABL1-nonphosphorylated) | %Inh (ABL1-phosphorylated) | %Inh (ABL2) | %Inh (ACVR1B) | %Inh (ACVR1) | %Inh (ACVR2A) | Kd (p38-alpha) | Kd (ZAK)
Cn1ccc2ncnc(Oc3ccc(NC(=O)Nc4ccccc4)cc3)c21 | 0% | 26% | 0% | 0% | 0% | 0% | 0% | – | –
CCCc1ccc(S(=O)(=O)NC2CCN(c3ccnc(Nc4ccc(F)cc4)n3)C2)cc1 (stereo not shown) [GSK1379715] | 1% | 0% | 0% | 6% | 0% | 16% | 0% | – | –
COc1ccc(C2=C(Nc3cccc(C(=O)O)c3)C(=O)NC2=O)cc1 [SB-390765] | 4% | 35% | 0% | 1% | 7% | 100% | 0% | – | –
CN(C)CCN(C)C(=O)c1cc(-c2ccncc2)c(-c2ccc(Cl)c(O)c2)o1.Cl.Cl [SB-710397] | 6% | 2% | 6% | 17% | 0% | 0% | 0% | 740 nM | –
Cc1cccc(-c2nc(C)cc(Nc3ccncc3)n2)n1 [GSK257997] | 99.8% | 0% | 0% | 6% | 78% | 15% | 0% | – | –
O=c1cc(N2CCOCC2)nc2n(Cc3cccc(Cl)c3Cl)ccn12 [GSK2286295] | 6% | 0% | 0% | 3% | 0% | 0% | 0% | – | –
Nc1nc(-c2nccs2)c(-c2ccnc3ccccc23)s1 [GW693542] | 8% | 0% | 6% | 15% | 14% | 10% | 0% | – | –
NC(=O)c1nnc2ccccc2c1N | 35% | 25% | 6% | 65% | 0% | 0% | 22% | – | –
C[C@@H]1CCCCN1c1cc(-c2ccc3c(N)n[nH]c3c2)nc(N)n1 [GSK2258759] | 43% | 0% | 0% | 0% | 0% | 24% | 0% | 2100 nM | –
Cc1cccc(-c2cc(Nc3ccncc3)c3ccccc3n2)n1 [GSK223675] | 12% | 0% | 0% | 0% | 88% | 0% | 0% | – | > 10000 nM
Cc1cccc(-c2nc(-c3ccc(S(C)(=O)=O)cc3)sc2-c2ccnc(NCCc3ccccc3)c2)c1 | 12% | 90.7% | 21% | 0% | 8% | 0% | 0% | 1900 nM | –
CC(C)(C)c1ccc(C(=O)Nc2cn3cc(Cl)ccc3n2)cc1 | 0% | 35% | 0% | 0% | 0% | 0% | 0% | – | –
Cc1cccc(-c2nc(Nc3ccc4[nH]ncc4c3)c3ccccc3n2)n1 [GW857175] | 0% | 19% | 14% | 3% | 100% | 0% | 0% | – | –
O=C1NC(=O)C(N2CCc3ccccc32)=C1c1ccccc1Cl [SB-373598] | 7% | 12% | 97.7% | 15% | 35% | 27% | 25% | – | –
COc1ccccc1CNC(=O)c1cc(C(=O)c2ccccc2C)c[nH]1 [GSK364507] | 2% | 0% | 0% | 21% | 0% | 0% | 0% | 270 nM | –
CC(C)(C)c1ccc(C(=O)Nc2cn3cc(-c4cccnc4)ccc3n2)cc1 | 25% | 50% | 37% | 20% | 13% | 21% | 0% | – | –
Cn1ccc2ncnc(Oc3ccc(Nc4nc5ccccc5[nH]4)cc3)c21 | 21% | 45% | 2% | 4% | 0% | 0% | 10% | – | –
